Source: PubChem
TDP1 cell noCPT = qHTS for Inhibitors of human tyrosyl-DNA phosphodiesterase 1 (TDP1): qHTS in cells in absence of CPT; DT40 Tdp1-/- hTDP1 cells, no CPT, ATP luminescence, 48 h; 420,000 tested, 15% active; Potency, µM (doses to about 46.2 µM), hits mostly inhibitors; also: nearly all actives have a fitted effect of over 55% in size
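Growth of hTDP1-complemented DT40 Tdp1-knockout cells is measured by ATP luminescence after at least 48 hr compound exposure at 37 °C, with DMSO substituting for the 20 nM CPT used in the parallel screen.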
KB-3-1 cytotox = kills parental KB-3-1 adenocarcinoma cells; AID 1347075; KB-3-1 viability, CellTiter-Glo ATP luminescence, 72 h; 400,000 tested, 1.4% active; Potency, µM (series often up to 46.1 µM), hits mostly cytotoxic; also: nearly all actives have a fitted effect of over 60% in size
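Using CellTiter-Glo luminescence, growth of non-resistant KB-3-1 adenocarcinoma cells is assessed 72 h after pin-tool compound addition at 37 °C. Normalized responses across the concentration series yield fitted curves.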
DT40 TDP1 CPT = DT40-hTDP1 cell growth loss with CPT | chicken DT40 Tdp1-/-;hTDP1 cells + 20 nM CPT, ATP luminescence, 48 h | Potency, µM (highest dose often 46.2 µM), most hits filed as inhibitors | 420,000 tested, 12% active | AID 686979; also: nearly all actives have a fitted effect of over 55% in size
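Chicken DT40 Tdp1-/- cells complemented with human TDP1, 400 cells/well, exposed to compounds plus 20 nM camptothecin for at least 48 h at 37 C; viability read as ATP content by CellTiter-Glo luminescence.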
HT1080 IDH1KD tx = kills HT-1080 cells with IDH1 knockdown; HT-1080 IDH1 knockdown viability, ATP luminescence, 48 h; Potency, µM (top dose mostly 46.1 µM), usual class: cytotoxic; 360,000 tested, 2% active; AID 686971
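Assay cells: HT-1080 with IDH1 knockdown, 750 per well, RPMI/5% FBS. Exposure: 48 h at 37 °C following 2 h pre-incubation. Read: CellTiter-Glo luminescence; fitted concentration-response, curve class assigned.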
KB-V1 cytotox = kills drug-selected multidrug resistant KB-V1 cells. AID 1347076. 400,000 tested, 3.4% active. Potency, µM (titrated, usually from 46.1 µM), usual class: cytotoxic. KB-V1 MDR cells viability, CellTiter-Glo, 72 h; also: nearly all actives have a fitted effect of over 60% in size
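Cytotoxicity toward P-gp-expressing KB-V1 cells was determined as loss of CellTiter-Glo luminescence after 72 h at 37 degrees C. Compounds were tested in quantitative HTS format across a concentration range, with curves fitted to normalized data.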
HT1080-NT tox = kills 2HG-producing HT-1080-NT fibrosarcoma cells | HT-1080-NT fibrosarcoma viability, CellTiter-Glo ATP luminescence, 48 h | Potency, µM (top dose mostly 46.1 µM), most hits filed as cytotoxic | 360,000 tested, 1.6% active | AID 686970;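 also: NT is the 2HG producing partner of a matched IDH1 knockdown line; nearly all actives have a fitted effect of over 55% in size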
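Read-out is CellTiter-Glo luminescence after 10 minutes at room temperature, following 48 hours' compound treatment of HT-1080-NT cells (750 cells/well, RPMI, 5% FBS, 37 degrees C).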
Hits are given with their value; n = inactive; u = inconclusive; x = no result given. Compounds with a hit are over-represented: about 19% of the library has one in this group of screens. Calls follow the shape of the dose curve; as a rule, active = well fitted curve in the direction sought with a large enough effect; inconclusive = small, poorly fitted or top-dose-only effect, or another doubt; inactive = no such curve, though single readings can be large; an effect the other way counts as inactive or inconclusive.

SMILES | TDP1 cell noCPT | KB-3-1 cytotox | DT40 TDP1 CPT | HT1080 IDH1KD tx | KB-V1 cytotox | HT1080-NT tox
COc1ccc(-c2nc(SCC(=O)NC3CCCC3)c(-c3ccc(F)cc3)[nH]2)cc1OC | u | n | u | x | n | x
CCc1ccccc1NC(=O)CN(C)C(=O)c1cc(C2CC2)nc2c1cnn2C(C)C | n | n | n | n | u | n
COc1ccc(CCC(=O)Nc2ccccc2C(F)(F)F)cc1 | n | n | n | n | n | n
OC(COCCC12CC3CC(CC(C3)C1)C2)CN1CCCC1 (stereo unspecified) | u | n | 18.4µM | u | n | u
CCN(Cc1ccccc1)C(=O)c1ccccc1C | u | n | n | n | u | n
COc1ccc(C)cc1N(C(=O)c1snc(C(N)=O)c1N)C(C(=O)NC1CCCCC1)c1ccc(C)o1 (stereo unspecified) | 18µM | u | 18µM | u | 21µM | u
COc1ccc(N(C(=O)Cn2nnc(-c3ccccc3F)n2)C(C(=O)NCC2CCCO2)c2ccc(Cl)cc2)cc1 (stereo unspecified) | 9.2µM | u | u | n | n | n
CCS(=O)(=O)c1ccc2c(c1)N(S(C)(=O)=O)CC(C(=O)NN)O2 (stereo unspecified) | n | n | n | n | n | n
O=C(Nc1cccc(C(F)(F)F)c1)c1ccc2nc(-c3ccco3)c(-c3ccco3)nc2c1 | u | n | 21µM | n | n | n
CCc1nc2c(OCC(=O)c3ccc(Cl)cc3Cl)cccn2c1N(C=O)Cc1ccccc1 | u | n | 21µM | n | n | n
CCOC(=O)c1ccc(NS(=O)(=O)c2ccc3c(c2)n(C)c(=O)n3C)cc1 | 18µM | u | 21µM | n | n | n
COc1ccc(-n2ccn(CC(=O)Nc3ccccc3C(F)(F)F)c(=O)c2=O)cc1OC | n | x | n | x | x | x
Cc1ccc(-c2nn3c(C)nnc3s2)cc1NCc1c(F)cccc1Cl | 18µM | n | 18µM | u | n | u
COc1ccc(C(=O)N2CCC2(C)C(=O)NC(C)C)c(OC)c1 (stereo unspecified) | n | n | n | u | u | u
Cn1c(=O)n(Cc2ccccc2)c(=O)c2c1nc1n2CCN1c1ccccc1 | n | x | n | x | x | x
CC(=O)c1c(C)oc2ccc(N(C(=O)Oc3ccccc3)S(=O)(=O)c3ccc(Cl)cc3)cc12 | n | n | n | x | n | x
COc1cccc(S(=O)(=O)Nc2ccc3sc(C)nc3c2)c1 | 23µM | u | u | n | n | n
CCCCNc1c(-c2ccc(SC(C)CC)c(OC)c2)nc2ccc(Cl)cn12 (stereo unspecified) | 20.6µM | n | 25.9µM | n | n | n
Cc1cc(SCc2ccccc2Cl)nc(=O)[nH]1 | n | n | n | n | n | n
O=[N+]([O-])c1cc(-c2nnc(Nc3ccc(O)cc3)c3ccccc23)ccc1N1CCOCC1 | 14.6µM | u | 16.4µM | u | n | u
CCOc1ccc(-n2c(-c3ccccc3)c(C)n3c4c(=O)n(C)c(=O)n(C)c4nc23)cc1 | x | n | x | x | n | x
CCC1=NN(C(=O)c2ccc(Br)cc2)C(O)(c2ccc(C)cc2)C1 (stereo unspecified) | 5.2µM | n | 5.2µM | n | n | n
NC(=O)c1ccc(N2CCNC(=O)C2)c([N+](=O)[O-])c1 | n | n | n | n | n | n
COc1ccc(S(=O)(=O)N(CC(=O)Nc2cc(C)cc(C)c2)c2ccc(Cl)cc2)cc1 | 23.1µM | n | u | x | n | x
COc1ccc(/C=C2\SC(=O)N=C2N)cc1OC | n | n | u | n | n | n
Cc1ccc(-n2nnnc2SC(C)C(=O)NCC(=O)Nc2ccc(F)c(F)c2F)c(C)c1 (stereo unspecified) | 14.6µM | n | 18.4µM | n | n | n
CCOc1cc(-c2nc(-c3ccccc3)c(-c3cc([N+](=O)[O-])ccc3C)[nH]2)ccc1O | 23µM | n | u | n | 18µM | n
O=C(CCn1c(=O)c2ccccc2n(CC(=O)Nc2cccc(F)c2)c1=O)NCCc1ccccc1 | n | n | n | x | n | x
Cc1ccc(C)c(SCC(=O)Nc2nnc(-c3ccccc3)o2)c1 | u | n | u | n | u | u
Cc1cccc(-c2noc(CN(C(=O)c3ccc(Br)o3)C(C)C)n2)c1 | n | n | u | n | u | n
